# Results from the supplement of paper PMC8728848.
# The full list was thinned out, with the strongest signals kept by preference.
# B1: PX14351B-bth-512-36-512 (Bacteroides thetaiotaomicron) (protein)
# chain: ASETQQWKTLEDTRSALMGVYGLTRAALADNNTHWICGDLRKGDFTVYKRSDLQAVSDNELNKPYDLLKKVSNWRRFYAVINAASVFMEKAPRTVELDRSYSEQNLKYDIAQVRALRAFAYFYMVRIWGDVPLVTYSYDNGTFPSMPRTDAQTVLSYAKAELLTAIEDLPYQYGTQTNLYYGSYGAQWQGKLFNKLSAYSVLAHICAWQGNYAEAETYSAFIIDHASEINAKYTSIADLTSETGLFYSNASVKGSRILGFNFAHNDNEATQSGHLEQLTLAYPLVQKSYPEIYISKDSLFSIFTNFDDLRFGIIDTIKYSSYYVQNLNEETPVFSKIKIIQDGSAKDNDFGVFGSSIVFTRLEDITLLRAEALCALNRSTEAVSYLNMIRTNRGLREVSFKKDFGNNRESLIAEIFEERRRELMGEGWRWYDLVRRQKLMKDNEAFLRLISSGGIYWPVSEDIITANSQIEQNEFWK
# Key:
# Test in all cases: glycan array binding signal (z-score within array); higher = stronger binding
# Conditions in all cases: glycan notation: IUPAC condensed, linker removed
# Fuc(a1-2)Gal(b1-4)Glc = target: Fuc(a1-2)Gal(b1-4)Glc
# Method in brief: (§1)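 The binding signal is a Z-score computed within each array. Data were drawn from 3228 arrays in the Consortium for Functional Glycomics database, restricted to those with a known protein sequence. Scores were averaged over arrays of the same protein sequence at different concentrations or buffers, and over linkers, and negative values can be taken as non-binding.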
# [1] = target: Fuc(a1-2)Gal(b1-4)[Fuc(a1-3)]GlcNAc(b1-3)[Neu5Ac(a2-6)Gal(b1-4)GlcNAc(b1-6)]Gal(b1-4)Glc
# Method in brief: as §1
# [2] = target: Fuc(a1-2)Gal6S(b1-4)Glc6S
# Method in brief: as §1
# [3] = target: Fuc(a1-2)[GalNAc(a1-3)]Gal(b1-4)GlcNAc(b1-2)Man(a1-3)[Fuc(a1-2)[GalNAc(a1-3)]Gal(b1-4)GlcNAc(b1-2)Man(a1-6)]Man(b1-4)GlcNAc(b1-4)GlcNAc
# Method in brief: as §1
# [4] = target: Fuc(a1-3)[Gal(b1-4)]GlcNAc(b1-3)Gal(b1-4)[Fuc(a1-3)]GlcNAc(b1-3)Gal(b1-4)[Fuc(a1-3)]GlcNAc
# Method in brief: as §1
# [5] = target: Fuc(a1-3)[GalNAc(b1-4)]GlcNAc6S
# Method in brief: as §1
# [6] = target: Gal(a1-3)Gal(b1-3)[Fuc(a1-4)]GlcNAc(b1-2)Man(a1-3)[Gal(a1-3)Gal(b1-3)[Fuc(a1-4)]GlcNAc(b1-2)Man(a1-6)]Man(b1-4)GlcNAc(b1-4)GlcNAc
# Method in brief: as §1
# [7] = target: Gal(a1-3)Gal(b1-4)GlcNAc(b1-2)Man
# Method in brief: as §1
# [8] = target: Gal(a1-3)Gal(b1-4)GlcNAc(b1-3)GalNAc
# Method in brief: as §1
# [9] = target: Gal(a1-3)Gal(b1-4)GlcNAc(b1-6)GalNAc
# Method in brief: as §1
# Gal(b1-3)Gal = target: Gal(b1-3)Gal
# Method in brief: as §1
# Gal(b1-3)GalNAc = target: Gal(b1-3)GalNAc
# Method in brief: as §1
# [10] = target: Gal(b1-3)GalNAc(a1-3)[Fuc(a1-2)]Gal(b1-4)GlcNAc
# Method in brief: as §1
# [11] = target: Gal(b1-3)GlcNAc(a1-6)Gal(b1-4)GlcNAc
# Method in brief: as §1
# [12] = target: Gal(b1-3)GlcNAc(b1-3)Gal(b1-3)GlcNAc
# Method in brief: as §1
# [13] = target: Gal(b1-3)GlcNAc(b1-3)Gal(b1-4)GlcNAc(b1-2)[Gal(b1-3)GlcNAc(b1-3)Gal(b1-4)GlcNAc(b1-6)]Man(a1-6)[Gal(b1-3)GlcNAc(b1-3)Gal(b1-4)GlcNAc(b1-2)Man(a1-3)]Man(b1-4)GlcNAc(b1-4)[Fuc(a1-6)]GlcNAc
# Method in brief: as §1
# [14] = target: Gal(b1-3)[Neu5Ac(a2-6)]GlcNAc(b1-4)Gal(b1-4)Glc
# Method in brief: as §1
# [15] = target: Gal(b1-4)GlcNAc(b1-2)Man(a1-6)[Man(a1-3)]Man(b1-4)GlcNAc(b1-4)GlcNAc
# Method in brief: as §1
# [16] = target: Gal(b1-4)GlcNAc(b1-2)[Gal(b1-4)GlcNAc(b1-6)]Man(a1-6)[Gal(b1-4)GlcNAc(b1-2)Man(a1-3)]Man(b1-4)GlcNAc(b1-4)[Fuc(a1-6)]GlcNAc
# Method in brief: as §1
# [17] = target: Gal(b1-4)GlcNAc(b1-3)Gal(b1-4)Glc
# Method in brief: as §1
# [18] = target: Gal(b1-4)GlcNAc(b1-3)Gal(b1-4)GlcNAc(b1-2)[Gal(b1-4)GlcNAc(b1-3)Gal(b1-4)GlcNAc(b1-6)]Man(a1-6)[Gal(b1-4)GlcNAc(b1-3)Gal(b1-4)GlcNAc(b1-2)Man(a1-3)]Man(b1-4)GlcNAc(b1-4)GlcNAc
# Method in brief: as §1
# [19] = target: Gal(b1-4)GlcNAc(b1-3)Gal(b1-4)GlcNAc(b1-2)[Gal(b1-4)GlcNAc(b1-3)Gal(b1-4)GlcNAc(b1-6)]Man(a1-6)[Gal(b1-4)GlcNAc(b1-3)Gal(b1-4)GlcNAc(b1-2)Man(a1-3)]Man(b1-4)GlcNAc(b1-4)[Fuc(a1-6)]GlcNAc
# Method in brief: as §1
# [20] = target: Gal(b1-4)GlcNAc(b1-3)Gal(b1-4)GlcNAc(b1-3)Gal(b1-4)GlcNAc(b1-2)Man(a1-3)[Gal(b1-4)GlcNAc(b1-3)Gal(b1-4)GlcNAc(b1-3)Gal(b1-4)GlcNAc(b1-2)Man(a1-6)]Man(b1-4)GlcNAc(b1-4)GlcNAc
# Method in brief: as §1
# [21] = target: Gal(b1-4)GlcNAc(b1-3)Gal(b1-4)GlcNAc(b1-3)Gal(b1-4)GlcNAc(b1-3)Gal(b1-4)GlcNAc(b1-3)Gal(b1-4)GlcNAc(b1-2)[Gal(b1-4)GlcNAc(b1-3)Gal(b1-4)GlcNAc(b1-3)Gal(b1-4)GlcNAc(b1-3)Gal(b1-4)GlcNAc(b1-3)Gal(b1-4)GlcNAc(b1-6)]Man(a1-6)[Gal(b1-4)GlcNAc(b1-3)Gal(b1-4)GlcNAc(b1-3)Gal(b1-4)GlcNAc(b1-3)Gal(b1-4)GlcNAc(b1-3)Gal(b1-4)GlcNAc(b1-2)Man(a1-3)]Man(b1-4)GlcNAc(b1-4)[Fuc(a1-6)]GlcNAc
# Method in brief: as §1
# [22] = target: Gal(b1-4)GlcNAc(b1-3)GalNAc
# Method in brief: as §1
# [23] = target: Gal(b1-4)GlcNAc(b1-6)[Gal(b1-4)GlcNAc(b1-3)]GalNAc
# Method in brief: as §1
# Gal3S(b1-4)Glc = target: Gal3S(b1-4)Glc
# Method in brief: as §1
# Gal6S(b1-4)GlcNAc6S = target: Gal6S(b1-4)GlcNAc6S
# Method in brief: as §1
# GlcA(b1-3)Gal = target: GlcA(b1-3)Gal
# Method in brief: as §1
# [24] = target: GlcA3S(b1-3)Gal(b1-4)GlcNAc(b1-3)Gal(b1-4)Glc
# Method in brief: as §1
# [25] = target: GlcNAc(a1-4)Gal(b1-4)GlcNAc(b1-3)Gal(b1-4)[Fuc(a1-3)]GlcNAc(b1-3)Gal(b1-4)[Fuc(a1-3)]GlcNAc
# Method in brief: as §1
# [26] = target: GlcNAc(b1-2)[GlcNAc(b1-6)]Man(a1-6)[GlcNAc(b1-2)Man(a1-3)]Man(b1-4)GlcNAc(b1-4)GlcNAc
# Method in brief: as §1
# [27] = target: GlcNAc(b1-3)Gal(b1-3)GalNAc
# Method in brief: as §1
# [28] = target: GlcNAc(b1-3)Gal(b1-4)GlcNAc(b1-3)Gal(b1-4)GlcNAc(b1-3)Gal(b1-4)GlcNAc(b1-2)Man(a1-3)[GlcNAc(b1-3)Gal(b1-4)GlcNAc(b1-3)Gal(b1-4)GlcNAc(b1-3)Gal(b1-4)GlcNAc(b1-2)Man(a1-6)]Man(b1-4)GlcNAc(b1-4)GlcNAc
# Method in brief: as §1
# [29] = target: GlcNAc(b1-3)Gal(b1-4)GlcNAc(b1-3)Gal(b1-4)GlcNAc(b1-3)Gal(b1-4)GlcNAc(b1-2)[GlcNAc(b1-3)Gal(b1-4)GlcNAc(b1-3)Gal(b1-4)GlcNAc(b1-3)Gal(b1-4)GlcNAc(b1-6)]Man(a1-6)[GlcNAc(b1-3)Gal(b1-4)GlcNAc(b1-3)Gal(b1-4)GlcNAc(b1-3)Gal(b1-4)GlcNAc(b1-2)Man(a1-3)]Man(b1-4)GlcNAc(b1-4)[Fuc(a1-6)]GlcNAc
# Method in brief: as §1
# GlcNAc(b1-3)Man = target: GlcNAc(b1-3)Man
# Method in brief: as §1
# GlcNAc(b1-4)GlcNAc = target: GlcNAc(b1-4)GlcNAc
# Method in brief: as §1
# [30] = target: Kdn(a2-3)Gal(b1-4)[Fuc(a1-3)]GlcNAc
# Method in brief: as §1
# [31] = target: Man(a1-3)[Man(a1-6)]Man(a1-6)[Man(a1-3)]Man(b1-4)GlcNAc(b1-4)GlcNAc
# Method in brief: as §1
# [32] = target: Neu5Ac(a2-3)Gal(b1-4)GlcNAc(b1-3)Gal(b1-4)GlcNAc
# Method in brief: as §1
# [33] = target: Neu5Ac(a2-3)Gal(b1-4)GlcNAc(b1-3)Gal(b1-4)GlcNAc(b1-6)[Gal(b1-3)]GalNAc
# Method in brief: as §1
# [34] = target: Neu5Ac(a2-6)Gal(b1-4)GlcNAc(b1-2)[Neu5Ac(a2-6)Gal(b1-4)GlcNAc(b1-4)]Man(a1-3)[GlcNAc(b1-4)][Neu5Ac(a2-6)Gal(b1-4)GlcNAc(b1-2)[Neu5Ac(a2-6)Gal(b1-4)GlcNAc(b1-6)]Man(a1-6)]Man(b1-4)GlcNAc(b1-4)GlcNAc
# Method in brief: as §1
# [35] = target: Neu5Ac(a2-6)Gal(b1-4)GlcNAc(b1-3)Gal(b1-4)GlcNAc(b1-3)[Neu5Ac(a2-6)Gal(b1-4)GlcNAc(b1-3)Gal(b1-4)GlcNAc(b1-6)]GalNAc
# Method in brief: as §1
# [36] = target: Neu5Ac(a2-6)Gal(b1-4)GlcNAc(b1-6)GalNAc
# Method in brief: as §1
# [37] = target: Neu5Ac(a2-6)Gal(b1-4)GlcNAc6S
# Method in brief: as §1
# [38] = target: Neu5Ac(a2-8)Neu5Ac(a2-8)Neu5Ac(a2-3)[GalNAc(b1-4)]Gal(b1-4)Glc
# Method in brief: as §1
# [39] = target: Neu5Ac(a2-8)Neu5Ac(a2-8)Neu5Ac(a2-8)Neu5Ac(a2-3)[GalNAc(b1-4)]Gal(b1-4)Glc
# Method in brief: as §1
# [40] = target: Neu5Ac(a2-8)Neu5Gc(a2-3)Gal(b1-4)GlcNAc
# Method in brief: as §1
binder,measurement,setting,value
B1,glycan array binding signal (z-score),Fuc(a1-2)Gal(b1-4)Glc,-0.31
same,glycan array binding signal (z-score),[1],-0.143
same,glycan array binding signal (z-score),[2],-0.262
same,glycan array binding signal (z-score),[3],1.76
same,glycan array binding signal (z-score),[4],0.19
same,glycan array binding signal (z-score),[5],-0.185
same,glycan array binding signal (z-score),[6],17.9
same,glycan array binding signal (z-score),[7],-0.075
same,glycan array binding signal (z-score),[8],0.527
same,glycan array binding signal (z-score),[9],-0.314
same,glycan array binding signal (z-score),Gal(b1-3)Gal,-0.39
same,glycan array binding signal (z-score),Gal(b1-3)GalNAc,-0.25
same,glycan array binding signal (z-score),[10],0.364
same,glycan array binding signal (z-score),[11],0.113
same,glycan array binding signal (z-score),[12],-0.074
same,glycan array binding signal (z-score),[13],9.18
same,glycan array binding signal (z-score),[14],-0.273
same,glycan array binding signal (z-score),[15],-0.288
same,glycan array binding signal (z-score),[16],2.5
same,glycan array binding signal (z-score),[17],-0.34
same,glycan array binding signal (z-score),[18],0.755
same,glycan array binding signal (z-score),[19],2.73
same,glycan array binding signal (z-score),[20],3.44
same,glycan array binding signal (z-score),[21],2.11
same,glycan array binding signal (z-score),[22],-0.256
same,glycan array binding signal (z-score),[23],1.91
same,glycan array binding signal (z-score),Gal3S(b1-4)Glc,-0.16
same,glycan array binding signal (z-score),Gal6S(b1-4)GlcNAc6S,-0.34
same,glycan array binding signal (z-score),GlcA(b1-3)Gal,-0.428
same,glycan array binding signal (z-score),[24],-0.114
same,glycan array binding signal (z-score),[25],-0.049
same,glycan array binding signal (z-score),[26],-0.115
same,glycan array binding signal (z-score),[27],-0.128
same,glycan array binding signal (z-score),[28],-0.068
same,glycan array binding signal (z-score),[29],0.033
same,glycan array binding signal (z-score),GlcNAc(b1-3)Man,-0.006
same,glycan array binding signal (z-score),GlcNAc(b1-4)GlcNAc,-0.165
same,glycan array binding signal (z-score),[30],-0.287
same,glycan array binding signal (z-score),[31],-0.271
same,glycan array binding signal (z-score),[32],-0.265
same,glycan array binding signal (z-score),[33],0.652
same,glycan array binding signal (z-score),[34],0.217
same,glycan array binding signal (z-score),[35],-0.33
same,glycan array binding signal (z-score),[36],0.191
same,glycan array binding signal (z-score),[37],-0.355
same,glycan array binding signal (z-score),[38],-0.362
same,glycan array binding signal (z-score),[39],1.91
same,glycan array binding signal (z-score),[40],4.31
